Screening data from PubChem BioAssay.
HepG2 viability = qHTS for Inhibitors of TGF-b: Cytotox Counterscreen; HepG2 CAGA-GFP viability, ATP luminescence, 18 h; Potency, µM (doses to about 46.1 µM), inactives show at the highest dose activity change, negative = cytotoxicity, actives largely listed as cytotoxic; hit rate 0.76% among 410,000; note: potency is the fitted concentration of half-maximal effect
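CellTiter-Glo luminescence gave cytotoxicity after 18 hours at 37 degrees C. The cells were HepG2 CAGA-GFP in 1% FBS DMEM, stimulated with 500 pg/mL TGF-beta after compound addition. %Activity was normalised to no-cell wells (complete cell-killing) and DMSO (no toxicity), and curves were fitted and classified.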
DT40 TDP1 CPT = qHTS for Inhibitors of human tyrosyl-DNA phosphodiesterase 1 (TDP1): qHTS in cells in presence of CPT | chicken DT40 Tdp1-/-;hTDP1 cells + 20 nM CPT, ATP luminescence, 48 h | Potency, µM (doses to about 46.2 µM), for the others: at the highest dose activity change, negative = growth inhibition, usual class: inhibitors | hit rate 12% among 420,000; note: potency is the fitted concentration of half-maximal effect; % is set by controls: 0 for no effect and ±100 for the full control effect; nearly all actives have a fitted effect of over 55% in size
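Chicken DT40 Tdp1-/- cells stably complemented with human TDP1 were seeded at 400 cells/well in medium containing 20 nM camptothecin, exposed to pin-transferred compounds, and grown at 37 °C for at least 48 hr. Viability was read as ATP luminescence.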
ASM inhibitor = Inhibitors of Secretory Acid Sphingomyelinase (S-ASM): qHTS | Sphingomyelin phosphodiesterase (Homo sapiens), P17405 | placental ASM, HMU-PC fluorogenic substrate, 60 min | Potency, µM (titrated, usually from 57.5 µM), inactives show top-dose activity change, negative = inhibition, hits mostly inhibitors | hit rate 0.006% among 340,000; note: potency is the fitted concentration of half-maximal effect
Target sequence (P17405 47-631 limits assumed): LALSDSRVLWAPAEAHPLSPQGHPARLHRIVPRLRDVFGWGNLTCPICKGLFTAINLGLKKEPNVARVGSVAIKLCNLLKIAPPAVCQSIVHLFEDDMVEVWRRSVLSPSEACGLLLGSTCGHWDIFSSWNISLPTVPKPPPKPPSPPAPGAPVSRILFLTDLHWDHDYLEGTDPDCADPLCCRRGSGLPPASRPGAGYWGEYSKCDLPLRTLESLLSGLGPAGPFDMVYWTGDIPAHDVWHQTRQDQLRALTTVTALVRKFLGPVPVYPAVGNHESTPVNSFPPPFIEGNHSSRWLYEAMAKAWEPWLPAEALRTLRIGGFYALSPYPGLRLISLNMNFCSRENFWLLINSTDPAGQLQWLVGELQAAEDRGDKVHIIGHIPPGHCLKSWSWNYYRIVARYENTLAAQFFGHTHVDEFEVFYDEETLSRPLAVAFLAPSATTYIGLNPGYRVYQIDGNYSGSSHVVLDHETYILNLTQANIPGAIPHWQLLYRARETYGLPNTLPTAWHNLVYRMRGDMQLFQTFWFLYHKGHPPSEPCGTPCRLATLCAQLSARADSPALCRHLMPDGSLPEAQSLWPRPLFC
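Human placenta-derived ASM enzyme was preincubated with compound for 10 minutes at room temperature, then given fluorogenic substrate HMU-PC0 (9 uM final) for 60 minutes at 37 °C; a pH 10 stop preceded fluorescence reading at Ex 386/Em 447 nm.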
TGFb inhibitor = qHTS for Inhibitors of TGF-b | AID 588855, 2011 | hit rate 1.2% among 410,000 | HepG2 CAGA-GFP TGF-b/SMAD3 reporter, GFP fluorescence, 18 h; TGF-beta stimulated, 500 pg/mL final | Potency, µM (highest dose often 46.1 µM), for inactives: at the highest dose activity, negative = inhibition, actives largely listed as inhibitors; note: potency is the fitted concentration of half-maximal effect; % is set by controls: 0 for no effect and ±100 for the full control effect; nearly all actives have a fitted effect of over 65% in size
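Read-out: total well GFP (ex488/em500-530) summed from mean per-cell fluorescence. Cells: HEPG2 CAGA-GFP, 1% FBS DMEM, 18 h at 37 degrees C with 500 pg/mL final TGF-beta. Unstimulated wells served as the full-inhibition control; stimulated DMSO wells = 0%.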
IL1B secr inh = qHTS for Inhibitors of Inflammasome Signaling: IL-1-beta AlphaLISA Primary Screen; THP-1 LPS/ATP IL-1B secretion, AlphaLISA, 16 h; stronger effect = lower value; AID 743279, 2014; activity change, % at 57.5 µM; hit rate 4.7% among 360,000; in the data active = activity change below about -50%; inconclusive = mostly about -30% to -49%; note: % is set by controls: 0 for no effect and ±100 for the full control effect
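Secreted IL-1B measured by AlphaLISA bead assay after 16 h compound exposure of THP-1 cells; compounds (final up to 57.5 uM) added 1 h before LPS (250 ng/mL) and ATP (1.25 mM) stimulation; lower signal means less secretion.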
TDP1 cell noCPT = qHTS for Inhibitors of human tyrosyl-DNA phosphodiesterase 1 (TDP1): qHTS in cells in absence of CPT; Potency, µM (top dose mostly 46.2 µM), inactives show at the highest dose activity change, negative = growth inhibition, usual class: inhibitors; AID 686978, 2013; hit rate 15% among 420,000; DT40 Tdp1-/- hTDP1 cells, no CPT, ATP luminescence, 48 h; note: potency is the fitted concentration of half-maximal effect; % is set by controls: 0 for no effect and ±100 for the full control effect; nearly all actives have a fitted effect of over 55% in size
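Chicken DT40 Tdp1-/- cells stably complemented with human TDP1 were seeded at 400 cells/well with DMSO in place of 20 nM camptothecin. After compound pinning, cells grew at least 48 hr at 37 °C; viability read by CellTiter-Glo luminescence.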
Numbers without * were called inactive; [ ] = dose if it differs, or a comment. Rows were chosen to be rich in hits. Some 19% of all compounds tested hit in one or more screens of this group. Unless noted, calls come from the whole dose curve; as a rule, active = well fitted curve in the direction sought with a large enough effect; inconclusive = small, poorly fitted or top-dose-only effect, or another doubt; inactive = no such curve, though single readings can be large; an effect the other way counts as inactive or inconclusive.

Cc1ccc(SCc2nc(-c3ccccc3)no2)cc1 was read as HepG2 viability 2.1%, DT40 TDP1 CPT -8.9%, ASM inhibitor -1.2%, TGFb inhibitor 8.0%, IL1B secr inh -2.5 and TDP1 cell noCPT -13.7%.
`CC1(C)Nc2cccc3c(N=Nc4ccc(N=Nc5ccccc5)c5ccccc45)ccc(c23)N1` gave HepG2 viability -29.1%, DT40 TDP1 CPT inconclusive, TGFb inhibitor -3.7% and TDP1 cell noCPT 11.2µM*.
Screening O=C(COC(=O)COc1ccc(Br)cc1)Nc1ccc2c(c1)OCCO2 returned HepG2 viability 3.2%, DT40 TDP1 CPT -2.9%, ASM inhibitor -10.6%, TGFb inhibitor 0.8%, IL1B secr inh -3.1 and TDP1 cell noCPT 5.3%.
Screening CCCCNC(=O)C1C(c2ccc(OC)cc2)=Nc2ccccc2N1C(=O)c1ccncc1 (stereo not given) returned DT40 TDP1 CPT 23.1µM*, IL1B secr inh -8.0 and TDP1 cell noCPT 20.6µM*.
CCOc1ccc(-n2c(C)cc(/C=N/Nc3nc(C)cc(=O)[nH]3)c2C)cc1 was read as HepG2 viability -8.8%, DT40 TDP1 CPT 16.4µM*, ASM inhibitor -2.7%, TGFb inhibitor -14.9%, IL1B secr inh -3.2 and TDP1 cell noCPT 11.6µM*.
Screening COc1ncc2nc(-c3cc(F)cc(F)c3)c(=O)n(C[C@H]3CCCO3)c2n1 returned DT40 TDP1 CPT 19.0% and TDP1 cell noCPT 14.7%.
Screening O=C(COC(=O)CSc1ccc([N+](=O)[O-])cc1)NCCCc1ccccc1 returned HepG2 viability 8.6%, DT40 TDP1 CPT 14.6µM*, ASM inhibitor -1.6%, TGFb inhibitor -6.7%, IL1B secr inh 6.4 and TDP1 cell noCPT inconclusive.
Screening Cc1occc1-c1nnc(SCCCC(=O)c2ccc(F)cc2)n1C returned HepG2 viability -18.4%, DT40 TDP1 CPT 18.4µM*, ASM inhibitor 1.3%, TGFb inhibitor inconclusive, IL1B secr inh -29.7 and TDP1 cell noCPT 16.4µM*.
Screening CN(C)S(=O)(=O)n1cc(/C=C(\NC(=O)c2ccccc2F)C(=O)NCCN2CCOCC2)c2ccccc21 returned HepG2 viability -21.6%, DT40 TDP1 CPT inconclusive, TGFb inhibitor 8.8%, IL1B secr inh -4.9 and TDP1 cell noCPT 11.6µM*.
`CCOc1ccccc1-c1cc(C(=O)N/N=C/c2cccnc2)c2ccccc2n1` gave HepG2 viability 9.5%, DT40 TDP1 CPT inconclusive, ASM inhibitor 1.6%, TGFb inhibitor -13.0%, IL1B secr inh -5.9 and TDP1 cell noCPT 1.46µM*.
COc1ccc(-c2nc(CN3CCN(Cc4cccc(F)c4)CC3)c(C)o2)cc1 was read as HepG2 viability -12.1%, DT40 TDP1 CPT inconclusive, ASM inhibitor 0.1%, TGFb inhibitor -2.0%, IL1B secr inh inconclusive and TDP1 cell noCPT inconclusive.
Screening COc1ccc(S(=O)(=O)Nc2ccc(F)c(F)c2)cc1C(=O)N1CCOCC1 returned HepG2 viability -13.0%, DT40 TDP1 CPT -1.9%, ASM inhibitor -1.5%, TGFb inhibitor -20.0%, IL1B secr inh 17.2 and TDP1 cell noCPT -0.4%.
Screening Cc1cc(=O)c2ccccc2n1CC(=O)NCc1ccccc1 returned HepG2 viability -22.7%, DT40 TDP1 CPT 18.4µM*, ASM inhibitor -1.2%, TGFb inhibitor inconclusive, IL1B secr inh 12.1 and TDP1 cell noCPT inconclusive.
O=C(CN1CCN(S(=O)(=O)c2ccccc2)CC1)NCCc1ccccc1 was read as HepG2 viability 25.1%, DT40 TDP1 CPT -3.7%, ASM inhibitor 2.0%, TGFb inhibitor -4.7%, IL1B secr inh inactive and TDP1 cell noCPT -13.1%.
For Cc1cc(=O)n2nc(N3CCCC3C(=O)Nc3ccc(C(C)C)cc3)sc2n1 (stereo not given) the results were HepG2 viability -20.7%, DT40 TDP1 CPT -10.3%, ASM inhibitor 1.4%, TGFb inhibitor -2.9%, IL1B secr inh 25.7 and TDP1 cell noCPT -52.2%.
O=C(O)c1ccc(NS(=O)(=O)c2ccc3c(c2)C(=O)c2ccccc2C3=O)cc1 was read as HepG2 viability -5.4%, DT40 TDP1 CPT -0.7%, ASM inhibitor -1.0%, TGFb inhibitor 0.2%, IL1B secr inh -10.3 and TDP1 cell noCPT -1.6%.
`O=[N+]([O-])c1cc(N=Nc2ccc3ccccc3c2)ccc1O` gave HepG2 viability -12.9%, DT40 TDP1 CPT 18.4µM*, ASM inhibitor -9.5%, TGFb inhibitor -16.5%, IL1B secr inh 2.1 and TDP1 cell noCPT inconclusive.
Cc1ccc(C(=O)N[C@H](C(=O)Nc2sccc2C(N)=O)C(C)C)cc1 was read as HepG2 viability 1.2%, DT40 TDP1 CPT -16.0%, ASM inhibitor -3.9%, TGFb inhibitor -10.8%, IL1B secr inh 45.7 and TDP1 cell noCPT inconclusive.
CCc1nnc(NC(=O)c2ccc(OCc3c(C)noc3C)c(OC)c2)s1 was read as HepG2 viability -15.2%, DT40 TDP1 CPT -2.0%, ASM inhibitor -5.0%, TGFb inhibitor 2.6%, IL1B secr inh -9.2 and TDP1 cell noCPT -26.7%.
`NC(=O)SCC(=O)Nc1ccc(Cl)cc1` gave HepG2 viability -74.4%, DT40 TDP1 CPT 20.6µM*, ASM inhibitor -5.3%, TGFb inhibitor inconclusive, IL1B secr inh -88.7* and TDP1 cell noCPT inconclusive.
For O=C(Oc1cccc2c(O)cccc12)c1ccccc1 the results were HepG2 viability -115.8%, DT40 TDP1 CPT inconclusive, ASM inhibitor -21.9%, TGFb inhibitor 14.1µM*, IL1B secr inh -23.8 and TDP1 cell noCPT inconclusive.
CN(C)c1ccc(/C=C(/C#N)C(=O)Nc2nc3c(s2)CCN(Cc2ccccc2)C3)cc1 was read as HepG2 viability -12.0%, DT40 TDP1 CPT inconclusive, ASM inhibitor -3.1%, TGFb inhibitor 35.1%, IL1B secr inh -2.9 and TDP1 cell noCPT inconclusive.
For C=CCNC(=O)CSc1nc2ccccc2c(=O)n1CCc1ccc(OC)c(OC)c1 the results were HepG2 viability -33.6%, DT40 TDP1 CPT inconclusive, ASM inhibitor -1.3%, TGFb inhibitor -20.1%, IL1B secr inh -17.1 and TDP1 cell noCPT inconclusive.
`Cc1noc(C)c1NC(=O)N(C)C[C@H]1Oc2c(NS(=O)(=O)c3cn(C)cn3)cccc2C(=O)N([C@H](C)CO)C[C@@H]1C` gave HepG2 viability -34.4%, DT40 TDP1 CPT 4.3%, ASM inhibitor -4.9%, TGFb inhibitor -7.9%, IL1B secr inh 0.0 and TDP1 cell noCPT 5.6%.
`Cc1cccc(NC(=O)CSc2nc(=O)n(Cc3ccco3)c3c2CCC3)c1C` gave HepG2 viability -24.3%, DT40 TDP1 CPT -22.8%, TGFb inhibitor inconclusive and TDP1 cell noCPT inconclusive.
